Results reported in PubChem BioAssay AID651602 (The Scripps Research Institute Molecular Screening Center, 2012).
Screen size: about 360,000 compounds; about 950 (0.26%) were called active. Cut-off read from the data, not from the text of the source: active = inhibition above about 11%; inactive = the rest. For the sample, actives were picked, then their nearest neighbours and some compounds at random.

assay: reduced absorbance of E. coli cultures with phage – HTS, RecBCD inhibitor project, primary screen (AID 651602); settings: growth absorbance, at 11.9 µM, hits give high values

| SMILES | inhibition |
| --- | --- |
| O=C(N[C@H](C(=O)N1CCC[C@H]1C(=O)NCCc1ccccc1Cl)c1ccccc1)c1ccccc1 | 0.16% (inactive) |
| CN1C(=O)C(Br)(Br)CC1c1cccnc1 (stereo not given) | 2.07% (inactive) |
| CC1(C)OC(=O)C2=C(CC(CCc3ccccc3)OC2c2ccc(Cl)cc2)O1 (stereo not given) | 0.56% (inactive) |
| COc1ccc(CNS(=O)(=O)c2cc(Br)ccc2Br)cc1 | 0.71% (inactive) |
| N#Cc1ccccc1NC(=O)COc1c(Br)cc(Br)c2cccnc12 | -0.78% (inactive) |
| O=S(=O)(c1cccs1)N1CCCc2nc(-c3ccc(Br)cc3)ccc21 | 3.49% (inactive) |
| COc1ccc(-c2ccc3c(n2)CCCN3S(=O)(=O)c2ccc(C)cc2)cc1 | 4.42% (inactive) |
| COC(=O)C(C)N=Cc1ccccc1 (stereo not given) | 0.77% (inactive) |
| CC[C@H]1OC(=O)[C@H](C)[C@@H](O[C@H]2C[C@@](C)(OC)[C@@H](O)[C@H](C)O2)[C@H](C)[C@@H](O[C@@H]2O[C@H](C)C[C@H](N(C)C)[C@H]2O)[C@](C)(O)C[C@@H](C)[C@@H]2N[C@@H](COCCOC)O[C@H]([C@H]2C)[C@]1(C)O | 39.4% (active) |
| C[C@H](O)[C@@H]1C(=O)N2CCc3c([nH]c4c(-c5ccc6c(c5)OCO6)cccc34)[C@@H]2C[C@@H]1N(C)C(=O)c1ccco1 | 4.12% (inactive) |
| O=C(Nc1ccccc1)Nc1nnc(COc2ccccc2F)s1 | 0.84% (inactive) |
| O=C(Nc1ccc(Br)cn1)c1ccc([N+](=O)[O-])cc1Cl | 1.57% (inactive) |
| COc1cc(NC(=O)CSc2ccc(-c3cccnc3)nn2)cc(OC)c1 | 0.39% (inactive) |
| Nc1ccn([C@@H]2O[C@H](C(=O)N[C@H]3CCCCNC3=O)[C@@H](O)[C@H]2O)c(=O)n1 | 1.72% (inactive) |
| COc1ccc(OC)c(Cc2cnc3nc(N)nc(N)c3c2C)c1 | 82.4% (active) |
| CCOc1ccc(N(CC(=O)Nc2ccccc2F)S(=O)(=O)c2c(C)[nH]c(=O)[nH]c2=O)cc1 | 3.53% (inactive) |
| Cc1cccc(NC(=O)Cn2cc(C(=O)c3ccco3)c3ccccc32)c1 | 16.3% (active) |
| CCOC(=O)c1ccc(NC(=O)Cn2cnc3cc(C)c(C)cc32)cc1 | 18.8% (active) |
| CN(C)[C@@H]1C(=O)C(C(N)=O)=C(O)[C@@]2(O)C(=O)C3=C(O)c4c(O)ccc(Cl)c4[C@@H](O)[C@H]3C[C@@H]12 | 102% (active) |
| CCOC(=O)C1=C(C(=O)OCC)C2N(Cc3ccc(C#N)cc3)c3ccccc3[C@@]23C[C@@H](C(=O)OC)N(S(=O)(=O)c2ccc(F)cc2)C3=N1 (stereo not given in full) | 2.71% (inactive) |
| O=C1c2ccccc2C2=Nc3ccccc3SC(c3ccccc3F)C12 (stereo not given) | 19.6% (active) |
| COC(=O)c1cc2c(c3c4ccccc4n(S(=O)(=O)c4cccc(C)c4)c13)C(=O)N(Cc1ccccc1)C2 | 5.66% (inactive) |
| O=C(CC(=O)N/N=C\c1cccc(Cl)c1Cl)NCc1ccccc1 | 3.05% (inactive) |
| COCCNC(=S)N(C)[C@H]1C[C@H]2c3[nH]c4ccccc4c3CCN2C[C@H]1[C@H](C)O | 0.63% (inactive) |
| COC(=O)C1=C(C)N(Cc2ccccc2C(F)(F)F)C(=NCc2ccc(C(F)(F)F)cc2)NC1c1ccc(F)cc1 (stereo not given) | 7.76% (inactive) |
| C=C1c2c(Cl)ccc(O)c2C(O)=C2C(=O)[C@]3(O)C(O)=C(C(N)=O)C(=O)[C@@H](N(C)C)[C@@H]3[C@@H](O)C12 (stereo not given in full) | 102% (active) |
| O=C(/C=C/c1ccc([N+](=O)[O-])o1)NNC(=O)c1ccc(F)cc1 | 29.6% (active) |

| SMILES | inhibition |
| --- | --- |
| C[C@@H]1CN([C@H](C)CO)C(=O)CCCn2cc(nn2)CO[C@H]1CN(C)C(=O)Nc1ccc(N2CCCCC2)cc1 | 1.36% (inactive) |
| COC(=O)[C@]12C[C@H](CC(=O)NCCC(C)C)C(=O)N(CCc3ccc(OC)c(OC)c3)C1=C[C@H](C(C)(C)C)O[C@@H]2C | 4.73% (inactive) |
| COc1cccc(CC(=O)N2CCN(C(=O)C(=O)c3cccc(C(F)(F)F)c3)CC2)c1 | 0.39% (inactive) |
| O=C(CSc1ccc(-c2ccc(-n3cccn3)cc2)nn1)Nc1ccc([N+](=O)[O-])cc1 | -0.99% (inactive) |
| CC1CCN(C(=O)c2ncn3c2C(=O)N[C@@H](C)C3)CC1 | 0.88% (inactive) |
| Cc1noc(C)c1NC(=O)Nc1ccc2c(c1)C(=O)N([C@H](C)CO)C[C@H](C)[C@H](CN(C)Cc1ccncc1)OCCCC[C@@H](C)O2 | 2.8% (inactive) |
| CN(C)Cc1c(C(=O)N/N=C/c2ccccc2OCc2ccc(F)cc2)nnn1-c1nonc1N | -5.79% (inactive) |
| O=C(CN1CCN(c2ccc(Cl)cc2)CC1)c1ccccc1 | 4.29% (inactive) |
| CC(=O)C1=C(C)N(Cc2ccc(Cl)cc2)C(=S)NC1c1ccc(F)cc1 (stereo not given) | 2.81% (inactive) |
| C=CC[C@]12C[C@@]3(O[C@H](c4ccc(C(F)(F)F)cc4)N=C3C[C@H](c3ccc(OC)cc3)[C@H]1C)N(C1CCN(Cc3ccccc3)CC1)C2=O | 6.28% (inactive) |
| O=C(/C=C/c1ccc(Cl)cc1)Nc1ccc(Br)cn1 | -0.92% (inactive) |
| O=C(Nc1ccc(Cl)c(Cl)c1)N1CC=C(c2ccccc2)CC1 | 3.32% (inactive) |
| Cc1cccc(-c2cnc(C(O)c3cc(C)cc(C)c3)[nH]2)c1 (stereo not given) | 9.2% (inactive) |
| CCCN1C(=O)c2[nH]nc(-c3ccccc3)c2C1c1ccccc1 (stereo not given) | 1.78% (inactive) |
| COc1ccc2c(c1)c(=Cc1ccc(N(C)C)cc1)c1cc(-c3ccccc3)[n+](C)n12 | 23.7% (active) |
| O=C1c2ccccc2NC(c2ccc(-c3cccc(Cl)c3)o2)N1O (stereo not given) | 21% (active) |
| COCc1cc(N2CCN(C(=O)OC(C)(C)C)C[C@@H]2C)ccc1N1CCN(Cc2ccccc2)[C@H](C)C1 | -2.53% (inactive) |
| O=C1[C@@H](c2ccccc2)[C@@H](c2ccccc2)N1c1ccccc1 | 1.64% (inactive) |
| CC[C@H](NC(=O)[C@H](Cc1ccccc1)NC(=O)[C@H]1O[C@@H](n2cnc3c(=O)[nH]c(N)nc32)[C@H](O)[C@@H]1O)c1ccccc1 | 3.64% (inactive) |
| CCOc1ccc(C(CC(=O)O)n2cnnn2)cc1OC (stereo not given) | 3.64% (inactive) |
| ON=C1/C(=N\O)CC2(C/C1=N/O)OCCO2 | 13.7% (active) |
| COc1cccc(-c2cnc(C(O)c3ccccc3OC)[nH]2)c1 (stereo not given) | -1.64% (inactive) |
| CCOC(=O)c1ccc(NC(=O)CS(=O)(=O)c2cn(CC)c3ccccc23)cc1 | 0.46% (inactive) |
| CCOC(=O)NN1C(=O)c2ccccc2NC1c1cccc(O)c1 (stereo not given) | 2.82% (inactive) |
| COC(=O)C1=C(C)NC(=S)NC1c1ccc(OC)cc1 (stereo not given) | 3.49% (inactive) |
| Cc1ccc(-c2cnc(C(O)c3cc(Cl)cc(Cl)c3)[nH]2)cc1 (stereo not given) | 17.1% (active) |
| COC(=O)[C@]12C[C@H](CC(=O)NCc3cccc(C(F)(F)F)c3)C(=O)N(Cc3ccc4c(c3)OCO4)C1=C[C@H](COCc1ccccc1)O[C@@H]2C | 2.25% (inactive) |

| SMILES | inhibition |
| --- | --- |
| CCn1cc(C(=O)NCCC(=O)NCCO)c(=O)c2cc3c(cc21)OCO3 | 0.08% (inactive) |
| COC(=O)c1c(-c2ccc(OC)cc2)c2c(c3c4cc(OC)ccc4n(S(=O)(=O)c4ccc(F)cc4)c13)C(=O)N(C)C2 | 2.25% (inactive) |
| C[C@H](O)[C@@H]1CN2CCc3ccc(-c4ccc5c(c4)OCO5)cc3[C@@H]2C[C@@H]1N(C)C(=O)C1CCCCC1 | 4.59% (inactive) |
| Cc1cc2c(nc1C)CCCN2C | 1.32% (inactive) |
| CN(C)C(=O)N1CCN(C(=O)[C@@H](Cc2ccccc2)NC(=O)[C@H]2O[C@@H](n3ccc(N)nc3=O)[C@H](O)[C@@H]2O)CC1 | 1.56% (inactive) |
| COC(=O)[C@H](CC(C)C)NS(=O)(=O)c1c(F)cccc1F | 4.61% (inactive) |
| CC[C@H](C)[C@H]1CNC(=O)C(=O)N1CC1CCN(CCc2ccc(OC)c(OC)c2)CC1 | 1.03% (inactive) |
| CN1CCN(c2cc3c(cc2F)c(=O)c(C(=O)O)cn3CCF)CC1 | 99.2% (active) |
| O=C(N[C@H](Cc1ccccc1)C(=O)N1CCCN(Cc2cccs2)CC1)[C@H]1O[C@@H](n2ccc(=O)[nH]c2=O)[C@H](O)[C@@H]1O | 3.33% (inactive) |
| CCN1CCN(c2nc(Nc3cc(OC)ccc3OC)nc(Nc3cc(OC)ccc3OC)n2)CC1 | 99.1% (active) |
| COC(=O)N/N=C/c1c[n+]([O-])c2ccccc2[n+]1[O-] | 37.5% (active) |
| O=C(Nc1cc(-c2ccccc2)nn1-c1ccccc1F)c1ccc([N+](=O)[O-])cc1 | 3.65% (inactive) |
| Oc1c(Cl)cc(Cl)c(Cl)c1Cc1c(O)c(Cl)cc(Cl)c1Cl | 17.2% (active) |
| COc1cccc(-c2cc(CNC(=O)[C@@H](Cc3ccccc3)NC(=O)[C@H]3O[C@@H](n4cnc(C(N)=O)n4)[C@H](O)[C@@H]3O)no2)c1 | 2.06% (inactive) |
| COCCCNC(=O)C[C@H]1C[C@@]2(C(=O)OC)C(=C[C@H](C(C)(C)C)O[C@@H]2C)N(Cc2ccc3c(c2)OCO3)C1=O | 0.08% (inactive) |
| COC(=O)[C@]12C[C@H](CC(=O)NCCc3ccccc3OC)C(=O)N(Cc3ccccc3)C1=C[C@H](C(C)C)O[C@@H]2C1CC1 | 1.94% (inactive) |
| O=C(C(=O)N1CCC(CNC(=O)c2cccnc2Cl)CC1)c1cccs1 | 2.71% (inactive) |
| Clc1cccc2c1C1CC2CCN1Cc1ccccc1 (stereo not given) | 2.92% (inactive) |
| CCCCOCC1CN(CCCC)S(=O)(=O)c2c(Oc3ccc(F)cc3)cccc2O1 (stereo not given) | 5.95% (inactive) |
| NC(=O)c1ncn([C@@H]2O[C@H](C(=O)O)[C@@H](O)[C@H]2O)n1 | 0.63% (inactive) |
| Nc1nc2c(ncn2[C@@H]2O[C@H](C(=O)N[C@@H](Cc3ccccc3)C(=O)NCc3ccccc3)[C@@H](O)[C@H]2O)c(=O)[nH]1 | 3.17% (inactive) |
| O=C(Cn1cc(C(=O)c2cccs2)c2ccccc21)NCc1cccs1 | 3.17% (inactive) |
| COc1ccccc1C(=O)N1O[C@]23C=C[C@]14C[C@@H](O)CC[C@]4(C)C2CC[C@]1(C)[C@@H]([C@H](C)/C=C/[C@H](C)C(C)C)CC[C@H]13 (stereo not given in full) | 3.99% (inactive) |
| COc1ccc(SSc2ccc(OC)cc2C(=O)O)c(C(=O)O)c1 | 3.45% (inactive) |
| Cc1cn([C@H]2C[C@H](O)[C@@H](/C=C/C(=O)NCCCc3ccccc3)O2)c(=O)[nH]c1=O | 3.27% (inactive) |
| O=C(CO/N=C/c1ccccc1O)NNC(=O)c1ccccc1Cl | 0.32% (inactive) |
